Sampled rows, rich in hits. Any-hit rate of the full collection: about 0.99%.
TRPV1 ag: HTS Assay for Compounds that Act as Agonists of the Vanilloid Receptor 1; 0.19% of 320,000 active; activation, % at 8.33 µM; TRPV1-expressing cells, Fluo-8 calcium influx, agonist mode; Transient receptor potential cation channel subfamily V member 1 (Homo sapiens), Q8NER1; in the data active = activation above about 80%; inconclusive = between about 30% and that limit
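Fluo-8 calcium influx in TRPV1-expressing cells, kinetic read (ex 480/em 520 nm). Compound added and read 3 min for agonist activity, followed by capsaicin at EC20 final and 2 min further read for enhancement.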
TRHR PAM: qHTS for Small Molecule Agonists and Allosteric Enhancers of Human TRH Receptor: Primary Screen for Enhancers | Thyrotropin-releasing hormone receptor (Homo sapiens), P34981 | TRHR cells, fluo-8 calcium fluorescence, EC20 TRH enhancement | enhancement, % at 2 µM | 0.66% of 360,000 active | AID 493056, 2011; in the data active = enhancement above about 30%
Target sequence (P34981 whole entry, looked up): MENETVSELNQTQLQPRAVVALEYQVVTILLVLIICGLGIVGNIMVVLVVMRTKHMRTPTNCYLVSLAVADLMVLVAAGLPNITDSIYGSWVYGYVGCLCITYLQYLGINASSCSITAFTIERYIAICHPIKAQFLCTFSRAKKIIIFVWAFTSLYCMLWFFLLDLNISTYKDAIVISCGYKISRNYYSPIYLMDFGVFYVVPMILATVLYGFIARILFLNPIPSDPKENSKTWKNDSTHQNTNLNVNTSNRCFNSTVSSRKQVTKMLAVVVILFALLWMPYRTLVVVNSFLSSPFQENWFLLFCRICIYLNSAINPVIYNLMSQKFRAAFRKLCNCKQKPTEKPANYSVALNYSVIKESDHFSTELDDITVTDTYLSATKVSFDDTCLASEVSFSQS
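Enhancer read-out: after compound pinning and an initial kinetic agonist-mode read, an EC20 of TRH (10 nM final) was injected and fluo-8 calcium signal (Ex 480/Em 530) followed at 1 s/cycle for 100 cycles in TRHR-expressing cells.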
TRHR ag: qHTS for Small Molecule Agonists and Allosteric Enhancers of Human TRH Receptor: Primary Screen for Agonists | 0.18% of 360,000 active | TRHR cells, calcium flux fluo-8, FDSS agonist mode | Thyrotropin-releasing hormone receptor (Homo sapiens), P34981 | activation, % at 2 µM; in the data active = activation above about 30%
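Agonist-mode FDSS calcium read (Ex 480/Em 530, 1 s cycles) in 1536-well TRHR cells with fluo-8 dye, after 10-cycle baseline and 23 nL compound addition; TRH at EC20 (10 nM final) added afterwards for the enhancer phase.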
TRPML1 ag: qHTS for Agonists of the Human Mucolipin Transient Receptor Potential 1 (TRPML1); Mucolipin-1 (Homo sapiens), Q9GZU1; TRPML1-expressing cells, Ca2+ dye fluorescence, FDSS; activation, % (test concentration not listed); 0.12% of 410,000 active; AID 624414, 2012; in the data active = activation above about 50%; inconclusive = mostly about 30% to 49%
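Tetracycline-induced TRPML1-DL cells are seeded and incubated overnight before loading with a no-wash Ca2+ dye and quencher. Agonist activity is taken from the 110 s fluorescence read following compound pin-transfer on an FDSS, before EC80 54-4 challenge.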
TRPV1 PAM: HTS Assay for Compounds that Act as Potentiators of the Vanilloid Receptor 1; Transient receptor potential cation channel subfamily V member 1 (Homo sapiens), Q8NER1; TRPV1-expressing cells, Fluo-8 calcium influx, capsaicin EC20 potentiation; potentiation, % at 8.33 µM; 0.02% of 320,000 active; AID 540277, 2011; in the data active = potentiation above about 80%; inconclusive = between about 30% and that limit
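TRPV1-expressing cells were cultured overnight at 35.5C and loaded with Fluo-8 calcium dye for 40 to 90 min at room temperature. After a 10 s baseline, compound was added and calcium influx was read kinetically for 3 min (ex 480/em 520 nm).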
TRPML1 blocker: qHTS for Inhibitors of the Human Mucolipin Transient Receptor Potential 1 (TRPML1) | TRPML1-inducible cells, Ca2+ dye fluorescence, FDSS; stronger effect = lower value; inhibition of EC80 agonist-evoked calcium signal | AID 624415, 2012 | activity change, negative = inhibition, % (test concentration not listed) | Mucolipin-1 (Homo sapiens), Q9GZU1 | 0.02% of 390,000 active; in the data active = activity change below about -50%; inconclusive = between about -30% and that limit;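 note: stimulus is agonist 54-4 at its EC80 concentration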
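Calcium fluorescence in TRPML1-DL cells induced overnight with Tet: a 110 s read after compound pin addition, then a 110 s antagonist read after challenge with 54-4 at 4 uM final (EC80).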
Hits are given with their value; – = inactive; ? = inconclusive; · = no result given; ! = not active in a repeat.

SMILES	TRPV1 ag	TRHR PAM	TRHR ag	TRPML1 ag	TRPV1 PAM	TRPML1 blocker
Cc1c(N=c2scc(-c3ccccc3)n2C)c(=O)n(-c2ccccc2)n1C	–	–	–	–	95	–
Cc1ccc(-c2cnc(SCCNC(=O)c3ccco3)[nH]2)cc1	–	31	–	–	–	–
O=C1c2ccccc2C(=O)N1c1ccc(O)cc1	·	·	·	–	·	·
Cc1ncoc1C(=O)NC1CC(C)(C)Cc2c1cnn2-c1ccc(F)cc1 (configuration not stated)	85	–	–	–	–	–
Cc1ccc(-c2nc3sc(CCNC(=O)c4ccc(C)c(C)c4)c(C)n3n2)cc1	·	–	–	–	·	–
CS(=O)(=O)Oc1ccc2c(c1)O/C(=C\c1cccnc1)C2=O	·	–	–	–	·	–
CCOC(=O)N1CCC(NC(=O)c2ccc3c(c2)N(Cc2ccc(F)cc2)C(=O)c2ccccc2S3=O)CC1 (configuration not stated)	·	37	–	–	·	–
CCNc1ccc2noc3c2c1C(=O)c1ccccc1-3	?	30.6	121.6	62.8	–	–
C/C(CC(=O)Nc1cc(C)ccn1)=N\NC(=O)c1ccc(C)cc1	–	–	–	–	–	–
COc1cc(NC(=O)c2ccccn2)cc(OC)c1OC	–	30	–	–	–	–
Cc1ccccc1NS(=O)(=O)c1ccc2[nH]cc(C(=O)NC3CCCCC3)c(=O)c2c1	–	–	–	–	–	–
CCOc1cc(/C=N/NC(=O)CSc2nncn2C)ccc1OC(=O)c1ccc(Cl)cc1	–	30	–	–	–	–
Cc1cccc(C(=O)NNC(=O)c2c(-c3ccccc3Cl)noc2C)c1O	–	30.8	–	–	–	–
CCOc1ccccc1N1CCN(Cc2ccc(Br)s2)CC1	?	–	–	–	–	–
CC(C)CCNC(=O)CCn1c(=O)c2cccn2c2cccnc21	·	–	–	–	·	–
NS(=O)(=O)c1ccc(NC(=O)c2ccc(-c3ccccc3)cc2)cc1	–	–	–	–	–	–
CC1CCCCN1C(=O)Cn1c(=O)n(CCC(=O)NCc2ccco2)c(=O)c2sccc21 (configuration not stated)	–	35	–	–	–	–
O=S(=O)(c1cccc(-c2nnc3n2CCCCC3)c1)N1CCCC1	–	33.7	–	–	–	–
CCCn1c2ccccc2c2cnn(CC(=O)NCCc3ccccc3)c(=O)c21	·	–	–	–	·	–
O=c1c2nccnc2[nH]c(=S)n1Cc1ccccc1	–	–	–	–	?	–
Cc1cc(/C=N/NC(N)=S)c(O)c(/C=N/NC(N)=S)c1	?	–	147.6	–	–	–
COc1cccc(/C=N/n2c(SC)nnc2-c2ccccc2)c1OC	–	–	–	–	–	–
CCN(CC)c1ccc(C=C2C(=O)OC(c3ccccc3)OC2=O)cc1 (configuration not stated)	–	–	–	–	–	–
c1ccc(-c2csc(N3CCN(c4ccccn4)CC3)n2)cc1	100.7	–	–	–	–	–
Cc1[nH]n(-c2ccccc2)c(=O)c1C=NC1CCCCCC1	–	–	–	–	–	–
SMILES	TRPV1 ag	TRHR PAM	TRHR ag	TRPML1 ag	TRPV1 PAM	TRPML1 blocker
COc1ccc(CC(=O)Nc2cccc3ccccc23)cc1OC	89	–	–	–	–	–
N#C/C(=C\c1ccc(N2CCOCC2)o1)c1ccccc1	–	–	–	–	–	–
Cc1onc(-c2ccccc2Cl)c1C(=O)Nc1ccc(Cl)cn1	–	31.1	–	–	–	–
CCc1ccc(C(=O)C[N+]2(C)CCOCC2)cc1	·	·	·	–	·	·
Cc1ccc(-c2nnc(Nc3ccc(O)cc3)c3ccccc23)cc1S(=O)(=O)NCc1nc2ccccc2[nH]1	·	–	–	–	·	–
CCN1CCN(c2nc3c(C)cccn3c(=O)c2/C=C(\C#N)C(=O)NCCOC)CC1	–	–	30.0	–	–	–
Cc1ccccc1Cn1c(=O)n(Cc2ccc3c(c2)OCO3)c(=O)c2oc3ccccc3c21	·	–	–	–	·	–
Cc1ccc(C(=O)Nc2c(-c3ccccc3)nc3ccccn23)cc1C	·	–	–	–	·	–
O=C(Nc1ccc2c(c1)OCCO2)c1cc2ccccc2o1	81	–	–	–	–	–
CC(C)Oc1ccc(NC(=O)c2ccncc2)cc1	86	–	–	–	–	–
Cc1cc(C(=O)Nc2ccccc2C(=O)O)ccc1NC(=O)COc1ccccc1Cl	–	35.1	–	–	–	–
CSC1=NSC2=NC(=O)/C(=C/c3coc4ccccc4c3=O)C(=N)N12	?	–	77.9	77.3	–	–
OC(COc1ccc2cc(Br)ccc2c1)CN1CCCC1 (configuration not stated)	–	–	–	–	–	–
CC(C)(C)OC(=O)NCC(=O)NNC(=O)c1cc2ccccc2[nH]1	·	–	–	·	·	·
CC(C)C(=O)Nc1ccc(C(=O)CN2C(=O)NC3(CCOc4ccccc43)C2=O)cc1 (configuration not stated)	91	–	–	–	–	–
O=C1C=CC(=O)N1Nc1ccc(Br)cc1	–	33.1	–	–	–	–
Cc1ccc(S(=O)(=O)c2nc(Nc3nccs3)sc2Cl)cc1	–	30	–	–	–	–
O=S(=O)(c1ccc2c(c1)OCCO2)N1CCN(S(=O)(=O)c2cc(F)c(Br)cc2F)CC1	·	–	–	·	·	·
O=C(O)C1CC(c2ccccc2)=NO1 (configuration not stated)	–	33	–	–	–	–
Cc1ncc(CO)c2c1Oc1nc(-c3ccc(Cl)cc3)nc(SCC(=O)N3CCCCC3)c1C2	·	–	–	–	·	–
Cn1c(=O)c2c(nc3sccn32)n(C)c1=O	–	–	–	–	88.5	–
CCCCCC1CCC(C(=O)N2CCOCC2)CC1 (configuration not stated)	94	–	–	–	–	–
O=c1[nH]c(=S)[nH]c2n[nH]nc12	·	·	·	–	·	·
C=CCOc1ccc(C2C(C(=O)c3cccs3)=C(O)C(=O)N2c2nnc(C)s2)cc1 (configuration not stated)	·	·	·	?	·	–

Screening results deposited in PubChem by National Center for Advancing Translational Sciences (NCATS).
